40 molecules from PubChem BioAssay can be followed below.

Unmarked numbers belong to inactive results. The source made the active and inactive calls.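 How the source made its calls: active means z-score of at least 1.8 in each of two replicates, scored against plate mean and spread of sample wells; inactive means the rest.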

The test in a line: galactose survival enhancers in mitochondrial complex I cybrids – cell-based, galactose medium, ATP luminescence, primary screen (AID 1645843).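 Further: positive z means more ATP and so rescue of galactose-driven cybrid death.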 To be noted: complex I mutant cybrid cells, 72 h, stronger effect = higher value.
For `C1=CCC(CN2CCC(N3CCCC3)CC2)CC1` (stereo not given), the z-score is -0.58. On to `CCC(C)(C)NCc1c(C)cc(C)c(CO)c1C`, for which the z-score is -0.525. In the case of `Cc1cc(CN2CCC(Cc3ccc(F)cc3)CC2)n(C)n1`, the z-score was 0.225. For `CC(O)c1cn(CC2CCN(C(=O)CC3CCCCCC3)CC2)nn1` (stereo not given), the z-score is -0.54. `CC(=O)N[C@@H](CC(C)C)C(=O)N1CCC(n2cc(C(C)(C)N)nn2)CC1`: the z-score is -0.505. Regarding `Cc1cc(-c2ccccc2C(F)(F)F)nc(N)n1`, the z-score is -0.545. Then `CC(C)Oc1cccc(C(=O)N2CCC(Cn3cc(C4CC4)nn3)CC2)c1`, with -0.515; and `COc1cccc2ccc(-c3ccccc3)nc12`, with -0.375; and `CC1Cc2cc(C(=O)N3CCC(Cn4cc(C5CC5)nn4)CC3)ccc2O1` (stereo not given), with -0.53. Take `O=C(c1cc(-c2cncnc2)nc2cc(F)ccc12)N1CCCC1Cc1cccnc1` (stereo not given): the z-score was 0.765.

With `CCc1nc(C)ccc1OCC(=O)N1CCc2[nH]nc(C3CCC3)c2C1`, the z-score was -0.6. Then `CCCc1ccc(C(=O)N2CCC2c2cccc(OC)c2)cc1` (stereo not given), with 2.41 (active); and `Cc1nsc(NC(=O)N2CCCCC2c2cccc(F)c2)n1` (stereo not given), with -0.55. Turning to `c1ccc(C(CCn2ccnc2)NC2CCCCCC2)cc1` (stereo not given), the z-score is -0.47. Turning to `CCn1ccnc1CN(C)Cc1ccc(-c2nc(C(F)(F)F)c(C)c(=O)[nH]2)cc1`, the z-score is 0.66.

With `CC(C)CN1CCC(CNCc2ccc(C#CC(C)(C)O)s2)CC1`, the z-score was -1.05.

As to `Cc1cc(C)c(-n2cccn2)c(-c2nc3c(cnn3C(C)C)[nH]2)c1`, the z-score was -0.485. On to `CCCCc1cn(C2CCN(C(=O)C3CCCCCC3)CC2)nn1`, for which the z-score was -0.56. For `CN1CCN(C(=O)c2ccc3c(c2)CCO3)CC1=O`, the z-score is 0.07. In the case of `CCCCc1cc(=O)[nH]c(-c2ccc(CN(C)CCOC)cc2)n1` it was -0.415.

As for `Cc1cnc(NCCCn2ncc3ccccc32)nc1-c1cnn(C)c1`, the z-score is 0.065. In the case of `O=C1NCCN(C(=O)c2ccc(F)c(F)c2)C1Cc1ccccc1` (stereo not given), the z-score is -0.495.

With `COc1ccc(-c2ccc3cc(Cl)ccc3n2)c(OC)c1`, the z-score was 1.15. For `CCCCC1C(=O)N(C)CCN1C(=O)Nc1nnc(C(C)(C)C)s1` (stereo not given), the z-score was -0.33. For `COc1cc(C)c(CNC(C)CCCC(C)(C)O)c(C)c1C` (stereo not given), the z-score is -0.435. As for `CN1CCN(c2ccc3cc(Cl)ccc3n2)CC1=O`, the z-score was -0.56. As for `CC(C)CN1CCN(Cc2ccco2)C(CCO)C1` (stereo not given), the z-score was -0.595. As to `CCc1cc(-c2cccc(C)c2C)nc(N(C)C)n1`, the z-score is 1.21. In the case of `C=C1C2(C(=O)N3CCC(c4ccccc4F)C3)CCC(C2)C1(C)C` (stereo not given), the z-score was 1.09. As for `CC1(C)CCN(C(=O)c2cc(-c3cnc(C4CC4)nc3)nc3cc(F)ccc23)C1`, the z-score was -0.56. Take `Cc1cccc2c(C(=O)N(C)C(C)C)cc(-c3cnc(-c4cccnc4)nc3)nc12`: the z-score is -0.13. For the molecule `Cc1ccccc1C1CCCN(C(=O)c2cc(C(C)C)no2)C1` (stereo not given), the z-score was 2.95 (active). With `Cc1nsc(NC(=O)N2CCC(N)CC2)n1`, the z-score is 0.04.

Consider `CN(CC1Cc2ccccc2O1)C(=O)Nc1nc(-c2ccccc2)ns1` (stereo not given), for which the z-score was 1.98. In the case of `CCc1n[nH]c2c1CN(C(=O)c1cncc(C)c1)CC2` it was 1.23; in that of `C=C1C(C)(C)[C@H]2CC[C@]1(C(=O)N1CCC(n3cc(CC(C)C)nn3)CC1)C2`, -0.52. In the case of `COc1nc2c(cc1C(=O)N1CCOc3ccccc31)CCC2`, the z-score was 0.225.

For `C=C1C2(C(=O)N3CCC(c4ccc(F)cc4)C3)CCC(C2)C1(C)C` (stereo not given), the z-score is 0.91. Turning to `Cn1ncc2[nH]c(-c3cc(F)ccc3-n3cccn3)nc21`, the z-score is -0.56.

For the molecule `O=C1NCCN(C(=O)c2cccc(-c3ccccc3)c2)C1Cc1ccccc1` (stereo not given), the z-score was 2.37 (active).
